In the library only some 3.1% were active in any assay of this set; here they are far more common.
Wnt bcat act – Wnt/beta-catenin pathway activation | activation, % at 9.35 µM | Wnt/beta-catenin reporter cell assay, activator, plate reader | AID 743398 | 300,000 tested, 1.2% active; in the data active = activation above about 30%, passing the limit was not always enough; inconclusive = no clear call, values can overlap the other calls;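 also: 0% = neutral control wells and 100% = positive control wells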
esBAF inh – SWI/SNF esBAF complex inhibition; mouse ES cells, Bmi1-luciferase knock-in reporter, 24 h; 100% = twice the neutral-well signal; reporter increase, % at 12.5 µM; 350,000 tested, 2% active; in the data active = activation above about 40%; inconclusive = no clear call, values can overlap the other calls;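 also: 0% = median of the plate's neutral control wells and 100% = double that signal; a rise in the Bmi1 reporter signal indicates esBAF inhibition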
Statin myotox sup – protects C2C12 myotubes from simvastatin toxicity. rescue of ATP level, % at 7.49 µM. 330,000 tested, 0.78% active. ATP luminescence, 48 h; scaled: DMSO 0, geranylgeraniol control 100;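 active = mean ATP rescue above about 67%, or every replicate alone reaching that limit, limit read from the data, passing the limit was not always enough; inconclusive = no clear call, values can overlap the other calls; inactive = mean under the limit and some replicate under it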;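 also: myotubes were challenged with 10 µM simvastatin during compound exposure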
MITF act – MITF TRPM1 promoter activation in melanoma cells; SK-MEL-5 TRPM1-promoter luciferase, 24 h; % of positive control, neutral wells = 0; activation, % at 12.5 µM; 300,000 tested, 0.75% active;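 active = mean activation of at least 80% with every replicate also reaching 80%; inconclusive = mean reaches 80% but some replicate falls short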;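 also: 0% = neutral control wells and 100% = parthenolide positive control wells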
Rtt109 Vps75 – blocks Candida albicans Rtt109/Vps75 acetyltransferase activity. Q5AAJ8. purified Rtt109/Vps75, ThioGlo CoA-SH fluorescence, 4 h. inhibition, % at 34.9 µM. 330,000 tested, 0.16% active. AID 540336;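 active = inhibition of at least 50% in every replicate; inconclusive = best replicate reaches 50% inhibition but some replicates fall short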
Target sequence (Q5AAJ8 whole entry, looked up): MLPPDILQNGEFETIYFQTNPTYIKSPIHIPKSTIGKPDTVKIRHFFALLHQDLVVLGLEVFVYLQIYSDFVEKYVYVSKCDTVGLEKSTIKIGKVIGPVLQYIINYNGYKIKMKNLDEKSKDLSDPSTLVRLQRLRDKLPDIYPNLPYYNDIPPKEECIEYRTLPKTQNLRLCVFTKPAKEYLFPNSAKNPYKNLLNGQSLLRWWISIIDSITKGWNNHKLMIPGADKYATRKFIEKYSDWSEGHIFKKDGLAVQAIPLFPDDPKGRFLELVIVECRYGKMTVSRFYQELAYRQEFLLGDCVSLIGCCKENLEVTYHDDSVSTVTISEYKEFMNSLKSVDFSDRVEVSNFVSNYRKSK
Active calls of the source: *; ? = inconclusive; / = no result shown.

SMILES | Wnt bcat act | esBAF inh | Statin myotox sup | MITF act | Rtt109 Vps75
COc1ccc(CN(C)C[C@H]2OCCCC[C@@H](C)Oc3ccc(NS(=O)(=O)c4cn(C)cn4)cc3C(=O)N([C@@H](C)CO)C[C@H]2C)cc1 | / | 0.6 | / | / | /
Cc1cc2nc(C3CCCN(C(=O)NCc4ccccc4)C3)[nH]c2cc1C (configuration not stated) | 46.0* | 36.1 | -22.7 | 39.3 | -1.9
COc1ccc(CN(C)C[C@@H]2Oc3ccc(NC(=O)Nc4c(C)noc4C)cc3C(=O)N([C@@H](C)CO)C[C@H]2C)cc1 | / | -1.0 | 11.1 | / | /
O=C(Nc1nnc(S(=O)(=O)N2CCOCC2)s1)c1cccc(F)c1 | 20.2 | 58.1* | -11.0 | / | -10.5
NC(=O)c1ccccc1N/C=C/C(=O)c1ccco1 | -3.2 | 33.7 | 2.4 | 45.6 | -1.3
Cc1ccc(-c2ccc(CCC(=O)O)n2NC(=O)c2ccc([N+](=O)[O-])cc2)cc1 | 53.5* | -4.5 | 8.8 | 1.8 | 10.9
Cc1ccccc1N(C(=O)Cc1cccs1)C(C(=O)NCC1CCCO1)c1cccnc1 (configuration not stated) | / | -0.5 | 1.4 | -5.1 | -3.7
C[C@@H]1CN([C@@H](C)CO)C(=O)c2cc(NS(=O)(=O)c3ccc(Cl)cc3)ccc2O[C@@H]1CN(C)C(=O)Nc1cccc2ccccc12 | / | 3.3 | 32.6 | / | /
CCC(=O)N(C)C[C@H]1Oc2ncc(-c3ccc(C)cc3)cc2C(=O)N([C@H](C)CO)C[C@@H]1C | / | -1.6 | 8.4 | / | /
Cc1cccnc1-n1c(CCN2C(=O)c3ccccc3C2=O)nc2ccccc2c1=O | / | 0.0 | 71.9* | 2.4 | -0.6
O=C(CNC(=O)c1ccncc1)N/N=C/c1cccc([N+](=O)[O-])c1 | -6.9 | / | / | 10.7 | 51.5*
Cc1ccc(NC(=O)CN2C(=O)C3C4C=CC(C4)C3C2=O)cc1 (configuration not stated) | 1.4 | / | / | 9.0 | 4.1
COC(=O)C1=C(O)/C(=C\c2ccc(OCC(=O)Nc3ccccc3)cc2)N=C1C | -1.6 | -8.6 | 104.0* | 8.5 | 2.5
CCOc1ccc(NC(=O)CN(C)S(=O)(=O)c2cccs2)cc1 | / | 54.0* | -4.2 | 40.0 | 1.9
CC(C)CCCN1C(Nc2ccccc2)=NC[C@@H]1CC(C)C | -3.8 | 2.9 | -12.3 | 25.2 | 11.8
O=c1c2c([nH]c3ccccc13)CCCC2 | / | -5.2 | 98.5* | 9.7 | 6.4
O=C(CSc1ccccn1)c1ccc2c(c1)OCO2 | 47.3* | 51.1* | -2.3 | / | 6.4
Cc1nc2cc(NC(=O)N3CCC(c4ccccc4)C3)ccc2n1C (configuration not stated) | 6.3 | 53.6* | -14.5 | 41.5 | /
O=C(C[C@H]1CC[C@@H]2[C@H](COC[C@H](O)CN2Cc2cccc(Cl)c2)O1)NCC1CCCCC1 | / | 2.1 | 9.5 | / | /
O=C(c1ccccc1F)N1C[C@H]2[C@@H](c3ccccc31)[C@@H](CO)N2C(=O)C1CCCC1 | / | -4.0 | -23.0 | / | /
COCC(C)n1c(C)cc(C(=O)COC(=O)c2oc3ccccc3c2C)c1C (configuration not stated) | / | -22.6 | 73.3* | 11.5 | -0.4
Cc1ccc(OCc2nc(-c3ccccc3)no2)c(C)c1 | / | 64.0* | 13.4 | 79.7 | 0.2
Cc1cc(N2CCOCC2)nc2ccc(NC(=S)N3CCN(c4ccccc4)CC3)cc12 | 2.6 | / | / | -27.5 | -2.4
O=C(c1cc(-c2ccccc2O)on1)N1CCOCC1 | 35.4* | 50.7* | 33.3 | 96.2* | 3.0
CCCn1c(=O)c(C(=O)Nc2ccccc2C)c(O)c2ccccc21 | -2.1 | 19.4 | -21.0 | -13.4 | -1.5
SMILES | Wnt bcat act | esBAF inh | Statin myotox sup | MITF act | Rtt109 Vps75
O=C(/C=C/Nc1ccc(Oc2ccccc2)cc1)c1ccco1 | 58.6* | / | / | 75.5 | -5.2
OC(CSc1c(Cl)cccc1Cl)CN1CCN(c2ccccc2F)CC1 (configuration not stated) | -3.1 | -5.1 | 171.6* | 7.9 | -6.2
COc1ccccc1-c1ccc2c(c1)O[C@H](CN(C)CC1CC1)[C@H](C)CN([C@@H](C)CO)S2(=O)=O | / | / | -73.9 | / | /
CCOC(=O)CC(=O)CSc1ncc(C(=O)OCC)c(N)n1 | -0.9 | 17.0 | 120.0* | 12.9 | 2.8
O=C(CSc1ccc(-c2ccc3c(c2)OCO3)nn1)Nc1nccs1 | 0.3 | 15.3 | 7.4 | -4.1 | 2.0
Cc1nc(Nc2ccc3c(c2)OCO3)c2oc3ccccc3c2n1 | 2.7 | 5.5 | -45.7 | 34.5 | 1.7
Clc1ccc2oc(-c3ccccn3)nc2c1 | / | / | / | 19.3 | -0.7
COCC(=O)Nc1ccc2c(c1)C(=O)N(C)[C@@H]1CC[C@@H](CC(=O)NCc3cccc(F)c3)O[C@H]1CO2 | / | -4.9 | -21.1 | / | /
COC(=O)c1ccc(COC(=O)CNC(=O)c2ccc(OC)cc2)cc1 | 19.5 | 68.4* | -10.0 | 60.1 | 0.9
O=C(NC1CC1)C1Nc2ccc(OC(F)(F)F)cc2C2C=CCC12 (configuration not stated) | 39.4* | -3.7 | 7.9 | -8.2 | -3.2
C[C@H]1C(=O)N(C)CCN1Cc1cn(C)nc1-c1ccc(Oc2ccccc2)cc1 | 0.5 | -5.4 | 0.9 | -14.8 | -6.3
Nc1nc2ccccc2[nH]1 | 1.0 | -0.7 | 7.4 | -8.3 | -0.2
Cc1cccc(NC(=O)c2sc3nc(N)c(C#N)cc3c2N)c1 | / | / | / | 106.3* | 13.3
CCN(CC)C(=S)SCC(=O)c1ccc(Br)cc1 | 12.0 | 83.2* | -6.0 | 36.6 | -6.0
C[C@@H]1CN([C@H](C)CO)C(=O)c2cc(NC(=O)Nc3ccc4c(c3)OCO4)ccc2O[C@@H]1CN(C)S(=O)(=O)c1ccccc1 | / | 11.1 | / | / | /
CCN(CC)S(=O)(=O)c1ccc(-n2c(=O)c(C(C)C)c(C)n2C)cc1 | -3.3 | 7.3 | 86.8* | 6.0 | -0.3
Cc1cnc(NC(=O)/C=C/c2ccc(Br)o2)s1 | 8.8 | 32.4 | -36.2 | 29.3 | -10.0
CC1CCc2nc(NC(=O)Cc3cccs3)sc2C1 (configuration not stated) | -2.8 | 57.5* | / | 126.3* | 3.5
CCOC(=O)c1cnn(-c2ccccn2)c1N | / | 39.8 | -4.4 | 102.3* | -0.7
Cc1noc(C)c1S(=O)(=O)N(C)C[C@H]1Oc2ccc(NC(=O)Nc3ccc(C(F)(F)F)cc3)cc2CC(=O)N([C@@H](C)CO)C[C@H]1C | / | 1.7 | -100.9 | / | /
CCCNC(=O)Nc1ccc2c(c1)C(=O)N(C)C[C@H](OC)[C@H](C)CN(C(C)=O)[C@@H](C)CO2 | / | -5.8 | -7.5 | / | /
CN1C(=O)c2cc(NC(=O)NCc3ccccc3)ccc2OC[C@H]2O[C@@H](CC(=O)O)CC[C@@H]21 | / | -3.6 | -2.7 | / | /
Cc1ccnc2ccc(-c3nc4ccccc4o3)cc12 | 67.2* | 23.1 | 13.2 | 8.0 | -6.6
Cn1c(NC(=O)/C=C/c2ccccc2)cc(=O)n(C)c1=O | 60.9* | / | / | 0.8 | -11.8
Cc1ccc(/C=N/NC(=O)c2nn(C)cc2Cl)cc1 | / | / | / | 68.4 | -2.7
N#C/C(=C1/CCCCCN1)c1nnc2n1CCCCC2 | -1.7 | / | / | -3.1 | -6.1
CC(=O)Nc1cccc(NC(=O)c2ccc(C)c([N+](=O)[O-])c2)c1 | 57.6* | 15.7 | -11.1 | 27.7 | -1.6
C[C@H](CO)N1C[C@H](C)[C@H](CN(C)Cc2ccc(Cl)c(Cl)c2)Oc2ccc(NS(=O)(=O)c3ccccc3)cc2C1=O | / | 2.6 | 7.1 | / | /

Screening results: PubChem, Broad Institute
